Hit rate of the full screen: of about 5,500 compounds, about 2,000 (36%) were called active. Roughly 18% stayed inconclusive and do not appear here. Rule as the data show it: active = normalized growth mostly below about 0.91 (no sharp cut-off); inconclusive = no clear call, values can overlap the other calls; inactive = mostly above about 0.92. The list shows a part of the results.
Experiment: chemical genetic growth profiling, strain panel (AID 1159580);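 also: tested at 20 µM; growth read once vehicle control cultures reached saturation at 30 °C; 1 = growth at the plate median or of vehicle wells; lower values mean less growth of the strain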
Details: growth OD

Measured: normalized growth

COC(=O)C[C@H]1C(C)(C)C(=O)[C@@H]2CC3=C(CC[C@]4(C)C3=CC(=O)O[C@H]4c3ccoc3)[C@@]1(C)C2=O
inactive: S. cerevisiae deletion strains, locus YJL168C, strain set2, active compounds read low 1.02 | S. cerevisiae deletion strains, locus YJL187C, strain SWE1 (second series), active compounds read low 1.01 | S. cerevisiae deletion strains, locus YJL187C, strain SWE1, active compounds read low 0.993 | S. cerevisiae deletion strains, locus YJR066W, strain TOR1, active compounds read low 0.928 | S. cerevisiae deletion strains, locus YKL009W, strain mrt4, active compounds read low 1.01 | S. cerevisiae deletion strains, locus YKL068W, active compounds read low 1.01 | S. cerevisiae deletion strains, locus YKL085W, strain MDH1 (second series), active compounds read low 1.01 | S. cerevisiae deletion strains, locus YKL085W, strain MDH1, active compounds read low 1.01 | S. cerevisiae deletion strains, locus YKL160W, strain elf1, active compounds read low 0.995 | S. cerevisiae deletion strains, locus YKR001C, strain vps1, active compounds read low 1.01 | S. cerevisiae deletion strains, locus YKR026C, strain gcn3, active compounds read low 0.975 | S. cerevisiae deletion strains, locus YKR091W, strain srl3, active compounds read low 0.984 | S. cerevisiae deletion strains, locus YLL001W, strain dnm1, active compounds read low 1 | S. cerevisiae deletion strains, locus YLL026W, active compounds read low 0.982 | S. cerevisiae deletion strains, locus YLL041C, strain sdh2, active compounds read low 0.972 | S. cerevisiae deletion strains, locus YLR027C, strain aat2, active compounds read low 0.984 | S. cerevisiae deletion strains, locus YLR039C, strain RIC1, active compounds read low 1.03 | S. cerevisiae deletion strains, locus YLR058C, strain SHM2, active compounds read low 1.01 | S. cerevisiae deletion strains, locus YLR102C, strain apc9, active compounds read low 1.02 | S. cerevisiae deletion strains, locus YLR113W, strain HOG1, active compounds read low 1.02 | S. cerevisiae deletion strains, locus YLR221C, strain rsa3, active compounds read low 0.958 | S. cerevisiae deletion strains, locus YLR258W, strain gsy2, active compounds read low 0.961 | S. cerevisiae deletion strains, locus YLR262C, strain YPT6 (second series), active compounds read low 1.04 | S. cerevisiae deletion strains, locus YLR262C, strain YPT6, active compounds read low 1.09 | S. cerevisiae deletion strains, locus YLR268W, strain sec22, active compounds read low 1.01 | S. cerevisiae deletion strains, locus YLR320W, strain mms22, active compounds read low 0.963 | S. cerevisiae deletion strains, locus YLR342W, strain FKS1, active compounds read low 0.963 | S. cerevisiae deletion strains, locus YLR357W, strain rsc2, active compounds read low 0.963 | S. cerevisiae deletion strains, locus YLR370C, strain arc18, active compounds read low 0.956 | S. cerevisiae deletion strains, locus YLR371W, strain rom2, active compounds read low 1.02 | S. cerevisiae deletion strains, locus YLR384C, strain iki3, active compounds read low 0.968 | S. cerevisiae deletion strains, locus YLR418C, strain cdc73, active compounds read low 1.03 | S. cerevisiae deletion strains, locus YML016C, strain PPZ1, active compounds read low 1.05 | S. cerevisiae deletion strains, locus YML032C, strain rad52, active compounds read low 1.01 | S. cerevisiae deletion strains, locus YML120C, strain ndi1, active compounds read low 0.976 | S. cerevisiae deletion strains, locus YML124C, strain tub3, active compounds read low 1.01 | S. cerevisiae deletion strains, locus YMR058W, strain fet3, active compounds read low 0.993 | S. cerevisiae deletion strains, locus YMR078C, strain ctf18, active compounds read low 1.03 | S. cerevisiae deletion strains, locus YMR125W, strain sto1, active compounds read low 0.975 | S. cerevisiae deletion strains, locus YMR129W, active compounds read low 0.988 | S. cerevisiae deletion strains, locus YMR205C, strain PFK2, active compounds read low 0.997 | S. cerevisiae deletion strains, locus YMR223W, strain ubp8, active compounds read low 1.01 | S. cerevisiae deletion strains, locus YMR231W, strain pep5, active compounds read low 0.953 | S. cerevisiae deletion strains, locus YMR307W, strain GAS1, active compounds read low 1.03 | S. cerevisiae deletion strains, locus YNL067W, strain RPL9B, active compounds read low 1.01 | S. cerevisiae deletion strains, locus YNL071W, strain lat1, active compounds read low 0.972 | S. cerevisiae deletion strains, locus YNL183C, strain NPR1, active compounds read low 0.942 | S. cerevisiae deletion strains, locus YNL209W, strain ssb2, active compounds read low 0.984 | S. cerevisiae deletion strains, locus YNL233W, strain BNI4, active compounds read low 0.984 | S. cerevisiae deletion strains, locus YNL248C, strain rpa49, active compounds read low 0.977 | S. cerevisiae deletion strains, locus YNL250W, strain rad50, active compounds read low 1.02 | S. cerevisiae deletion strains, locus YNL271C, strain bni1, active compounds read low 1.01 | S. cerevisiae deletion strains, locus YNL298W, strain CLA4, active compounds read low 1.02 | S. cerevisiae deletion strains, locus YNL307C, strain MCK1, active compounds read low 1.02 | S. cerevisiae deletion strains, locus YNL322C, strain KRE1 (second series), active compounds read low 0.966 | S. cerevisiae deletion strains, locus YNR049C, strain mso1, active compounds read low 0.975 | S. cerevisiae deletion strains, locus YNR052C, strain pop2, active compounds read low 1.03 | S. cerevisiae deletion strains, locus YOL012C, strain htz1 1.95 | S. cerevisiae deletion strains, locus YOL147C, strain pex11, active compounds read low 1.01 | S. cerevisiae deletion strains, locus YOR001W, strain rrp6, active compounds read low 0.946 | S. cerevisiae deletion strains, locus YOR061W, strain CKA2, active compounds read low 1 | S. cerevisiae deletion strains, locus YOR069W, strain VPS5, active compounds read low 1 | S. cerevisiae deletion strains, locus YOR070C, strain gyp1, active compounds read low 0.979 | S. cerevisiae deletion strains, locus YOR080W, strain dia2, active compounds read low 0.966 | S. cerevisiae deletion strains, locus YOR083W, strain WHI5, active compounds read low 1.01 | S. cerevisiae deletion strains, locus YOR106W, strain vam3, active compounds read low 0.974 | S. cerevisiae deletion strains, locus YOR136W, strain idh2, active compounds read low 1.01 | S. cerevisiae deletion strains, locus YOR144C, strain elg1, active compounds read low 1 | S. cerevisiae deletion strains, locus YOR184W, strain ser1, active compounds read low 1 | S. cerevisiae deletion strains, locus YOR231W, strain MKK1, active compounds read low 0.99 | S. cerevisiae deletion strains, locus YOR265W, strain rbl2, active compounds read low 0.972 | S. cerevisiae deletion strains, locus YOR270C, strain vph1, active compounds read low 0.963 | S. cerevisiae deletion strains, locus YOR290C, strain snf2, active compounds read low 0.992 | S. cerevisiae deletion strains, locus YOR316C, strain cot1, active compounds read low 1 | S. cerevisiae deletion strains, locus YPL051W, strain arl3, active compounds read low 1 | S. cerevisiae deletion strains, locus YPL078C, strain atp4, active compounds read low 0.996 | S. cerevisiae deletion strains, locus YPL106C, strain sse1, active compounds read low 0.952 | S. cerevisiae deletion strains, locus YPL240C, strain hsp82, active compounds read low 0.978 | S. cerevisiae deletion strains, locus YPL256C, strain CLN2, active compounds read low 0.961 | S. cerevisiae deletion strains, locus YPR119W, strain clb2, active compounds read low 1.01 | S. cerevisiae deletion strains, locus YPR141C, strain kar3, active compounds read low 1.02 | S. cerevisiae deletion strains, locus YPR163C, strain tif3, active compounds read low 1 | S. cerevisiae deletion strains, locus YPR167C, strain met16, active compounds read low 1.02 | S. cerevisiae deletion strains, strain wtn01, active compounds read low 1 | S. cerevisiae strains, strain wild type, active compounds read low 0.992

Reference: PubChem BioAssay AID1159580 (chemical genetic matrix, 2015)
